Source: PubChem BioAssay (National Center for Advancing Translational Sciences (NCATS))
A selection: hits, their analogues and other compounds. The true share with any hit is near 0.85%.
APEX1 inh – APE1 (human) endonuclease inhibition; recombinant APE1, TAMRA/BHQ-2 abasic DNA cleavage fluorescence; Potency, µM (doses to about 65.8 µM), most hits filed as inhibitors; hit rate 0.35% among 350,000; note: nearly all actives have a fitted effect of over 55% in size
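Enzyme (0.75 nM final) and test compound are incubated 15 min at room temperature before adding 50 nM quenched THF abasic-site duplex. Cleavage dequenches TAMRA, followed at 525/598 nm over three reads one minute apart.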
BLM inh – blocks DNA unwinding by human BLM helicase | P54132 | recombinant BLM DNA unwinding, fluorescence dequenching | Potency, µM (top dose mostly 56.1 µM), usual class: inhibitors | hit rate 0.2% among 350,000 | AID 2528; note: nearly all actives have a fitted effect of over 35% in size
GLS inhibitor – glutaminase GLS (human) inhibition; GLS enzymatic activity, qHTS titration; Potency, µM (series often up to 45.5 µM), hits mostly inhibitors; O94925; hit rate 0.21% among 410,000
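Read-out is an Amplex red fluorescence increase coupled through glutamate oxidase and HRP, measured before and after 30 min room-temperature incubation. hKGA is in 45 mM KH2PO4 (pH 8.2) with 0.02% Tween-20; glutamine added as 1mM solution.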
TDP1 inh – TDP1 (human) enzyme inhibition. hit rate 0.28% among 350,000. Potency, µM (series often up to 130 µM), actives largely listed as inhibitors. Q9NUW8. recombinant TDP1, AlphaScreen DNA substrate cleavage. AID 485290; note: nearly all actives have a fitted effect of over 40% in size
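Tdp1 1 nM final; 15 min RT w/ cpd; substrate 15 nM, 5 min; beads 10 ug/ml, 10 min; AlphaScreen read. Neg ctrl: no enzyme.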
RECQ1 inh-1 – blocks DNA unwinding by human RECQ1. P46063. RECQ1 DNA unwinding, red fluorescence kinetic read. Potency, µM (top dose mostly 57.3 µM), actives largely listed as inhibitors. hit rate 0.54% among 240,000. AID 2549; note: nearly all actives have a fitted effect of over 30% in size
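50 nM RECQ1T1 preincubated 15 min with compound in Tris pH 8.0 buffer with MgCl2, DTT, Tween-20 and 2.5 ug/ml poly(dI-dC); started with 200 nM TAMRA/BHQ-2 forked duplex and 2 mM ATP. Unwinding read as fluorescence (525/598 nm), two reads 2 h apart.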
Tb PGK inh – T. brucei PGK inhibition. P07378. PGK/GAPDH coupled, Kinase-Glo luminescence, 60 min. Potency, µM (doses to about 57.5 µM), most hits filed as inhibitors. hit rate 0.043% among 380,000; note: nearly all actives have a fitted effect of over 60% in size
Target sequence (P07378 whole entry, looked up): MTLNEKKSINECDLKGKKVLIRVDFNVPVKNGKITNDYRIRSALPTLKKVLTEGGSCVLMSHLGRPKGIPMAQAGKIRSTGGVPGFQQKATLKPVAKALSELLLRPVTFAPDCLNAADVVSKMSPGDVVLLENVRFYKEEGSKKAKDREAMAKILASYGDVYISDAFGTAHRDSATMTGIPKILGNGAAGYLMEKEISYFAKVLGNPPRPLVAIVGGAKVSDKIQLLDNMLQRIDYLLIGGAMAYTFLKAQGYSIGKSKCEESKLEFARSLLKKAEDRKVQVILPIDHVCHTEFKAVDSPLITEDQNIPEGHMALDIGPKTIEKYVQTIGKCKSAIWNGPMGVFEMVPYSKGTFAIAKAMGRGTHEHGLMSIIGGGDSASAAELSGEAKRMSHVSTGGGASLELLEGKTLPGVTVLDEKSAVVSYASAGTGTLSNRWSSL
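Luminescent ATP detection (Kinase-Glo Plus) follows a 60-minute room-temperature incubation, with wells lacking PGK as controls. Buffer: 100 mM TEA (pH 7.6), 5 mM MgCl2, 0.01% Tween-20. Coupling enzyme GAPDH (100 nM final) supplies unstable 1,3-BPG in-well.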
RECQ1 conf – confirmation of human RECQ1 helicase inhibitors; shares compounds with RECQ1 inh-1; Potency, µM (titrated, usually from 229 µM), hits mostly inhibitors; RECQ1 helicase DNA unwinding, fluorescence; hit rate 28% among 610; AID 2708; note: nearly all actives have a fitted effect of over 45% in size
RECQ1 ADP FP – ADP displacement flagged in RECQ1 inhibitor counter-screen | Potency, µM (titrated, usually from 228 µM), usual class: inhibitors | ADP fluorescence polarization displacement counterscreen | shares compounds with RECQ1 inh-1 | hit rate 27% among 530; note: nearly all actives have a fitted effect of over 45% in size
RECQ1 inh-2 – confirmation of human RECQ1 helicase inhibitors | hit rate 15% among 1,100 | Potency, µM (doses to about 119 µM), hits mostly inhibitors | shares compounds with RECQ1 inh-1 | recombinant RECQ1 DNA unwinding, red fluorescence; note: nearly all actives have a fitted effect of over 50% in size
Each line names hits and unclear results; the compound was inactive in the other large screens (follow-up assays come after a bar, where shown). Calls come from the whole dose curve; as a rule, active = well fitted curve in the direction sought with a large enough effect; inconclusive = small, poorly fitted or top-dose-only effect, or another doubt; inactive = no such curve, though single readings can be large; an effect the other way counts as inactive or inconclusive.

Cc1cc(Br)ccc1NC(=O)CCSc1ccccc1	none
O=C(CSc1nc2ccccc2[nH]1)N1c2ccccc2Sc2ccccc21	APEX1 inh inconclusive, RECQ1 inh-1 inconclusive | RECQ1 inh-2 inconclusive
COc1ccc(NS(=O)(=O)c2ccc(NC(=S)NCC3CCCO3)cc2)cc1 (configuration not stated)	none (no result: RECQ1 inh-1)
COc1ccc2[nH]c3c(C)c4ccncc4c(C)c3c2c1	APEX1 inh 7.9µM, RECQ1 inh-1 22µM | RECQ1 inh-2 7.9µM
CCn1c(SCC(=O)Nc2nccs2)nnc1-c1ccccc1	none (no result: Tb PGK inh)
O=C(/C=C/c1ccco1)N1CCCC(c2ccccc2)C1 (configuration not stated)	RECQ1 inh-1 inconclusive (no result: Tb PGK inh) | RECQ1 inh-2 inconclusive
COC/C=C/C1=CC2=CC(=O)C(C)(OC(=O)C3CCCC3)C(=O)C2=CO1 (configuration not stated)	APEX1 inh inconclusive, GLS inhibitor inconclusive, RECQ1 inh-1 inconclusive | RECQ1 inh-2 inconclusive
Cc1c(C)n(C(=O)CSc2nc3ccccc3[nH]2)c2ccccc12	APEX1 inh 14µM, RECQ1 inh-1 8.9µM (no result: TDP1 inh) | RECQ1 conf 50µM | RECQ1 ADP FP inactive | RECQ1 inh-2 35µM
C[N+]1(C)[C@@H]2CC(OC(=O)C(O)(c3cccs3)c3cccs3)C[C@H]1[C@@H]1O[C@@H]12 (some centres not stated)	none (no result: APEX1 inh, TDP1 inh, RECQ1 inh-1, Tb PGK inh)
COC(=O)c1c(NC(=O)CN2C(=O)NC3(CCC(C)CC3)C2=O)sc2c1CCC2 (configuration not stated)	none (no result: BLM inh, RECQ1 inh-1)
C=C1/C(=C\C=C2/CCC[C@@]3(C)[C@@H]([C@H](C)OCCC(C)(C)O)CC[C@@H]23)C[C@@H](O)C[C@@H]1O	none (no result: APEX1 inh, BLM inh, TDP1 inh, RECQ1 inh-1, Tb PGK inh)
CCn1ncc(Br)c1C(=O)Nc1ccc(OC(F)(F)F)cc1	none (no result: TDP1 inh, RECQ1 inh-1)
CCn1c(C)c(C2=CCN(S(=O)(=O)c3ccccc3)CC2)c2ccccc21	RECQ1 inh-1 25µM | RECQ1 conf 50µM | RECQ1 inh-2 inconclusive
Cc1[nH]nc2c1C(c1ccc(-c3ccc(Cl)cc3)o1)C(C#N)=C(N)O2 (configuration not stated)	none
CC(C)Nc1oc(-c2ccccc2)nc1-c1cccc2ccccc12	none (no result: GLS inhibitor, Tb PGK inh)
COCCCN(C(=O)c1cc2c(s1)CCC2)c1c(N)n(Cc2ccccc2)c(=O)[nH]c1=O	APEX1 inh inconclusive, BLM inh inconclusive, RECQ1 inh-1 14.1µM (no result: TDP1 inh) | RECQ1 conf 39.8µM | RECQ1 ADP FP inconclusive | RECQ1 inh-2 inconclusive
COc1cc(/C=C(\C#N)c2nc3ccccc3s2)cc([N+](=O)[O-])c1O	APEX1 inh inconclusive, BLM inh inconclusive, RECQ1 inh-1 inconclusive, Tb PGK inh inconclusive | RECQ1 inh-2 35µM
COc1ccccc1C(=O)Nc1ccc(-c2nnc(SCC(=O)O)n2C)cc1	none | RECQ1 conf inactive | RECQ1 ADP FP inactive
C/C(=N/NC(=O)CSCc1ccc(Cl)cc1)c1cccc(NC(=O)c2ccccc2)c1	APEX1 inh inconclusive
CC(C)(C)NC(=O)[C@H]1CC[C@H]2[C@@H]3CC=C4C=C(C(=O)O)CC[C@@]4(C)[C@H]3CC[C@]12C	none (no result: APEX1 inh, BLM inh, TDP1 inh, RECQ1 inh-1, Tb PGK inh)
Cc1cc(C)n2c(SC/C(O)=C(\C#N)c3nc4ccccc4[nH]3)nnc2n1	APEX1 inh inconclusive, TDP1 inh inconclusive, RECQ1 inh-1 inconclusive | RECQ1 inh-2 inconclusive
O=C(CN1CCN(S(=O)(=O)c2ccc(F)cc2)CC1)c1ccc(O)c(O)c1	APEX1 inh 3.98µM, GLS inhibitor inconclusive, RECQ1 inh-1 39.8µM | RECQ1 inh-2 inactive
COc1ccc(-n2nc(C(=O)NCC(=O)NCC3CCCO3)c3ccccc3c2=O)c(OC)c1 (configuration not stated)	none
COc1ccc(C(=O)Nc2cccnc2)cc1	none | RECQ1 conf inactive | RECQ1 ADP FP inconclusive
CCCN1C(=O)/C(=C/c2ccc(C)o2)SC1=Nc1ccc(OC)cc1	RECQ1 inh-1 inconclusive | RECQ1 inh-2 inactive
CCOc1cccc(=O)c2c(C)n(CC(=O)c3ccccc3)c(C)c12	none
CC(C)C[C@H](NC(=O)[C@H](CC(C)C)NC(=O)[C@@H](Cc1c[nH]c2ccccc12)NC(=O)[C@H](Cc1ccccc1)NC(=O)[C@@H](Cc1c[nH]c2ccccc12)NC(=O)[C@H](CCC(N)=O)NC(=O)[C@H](CCC(N)=O)NC(=O)[C@@H]1CCCN1C(=O)[C@H](CCCCN)NC(=O)[C@@H]1CCCN1C(=O)[C@@H](CCCNC(=N)N)NC(=O)[C@@H]1CCCN1C(=O)CNC(=O)[C@H](CC(C)C)NC(=O)[C@H](CC(C)C)NC(=O)[C@H](Cc1ccc(O)cc1)NC(=O)CNC(=O)[C@H](C)NC(=O)[C@H](CO)NC(=O)[C@H](CC(N)=O)NC(=O)[C@H](CC(C)C)NC(=O)[C@@H](NC(=O)[C@H](Cc1c[nH]c2ccccc12)NC(=O)CN)[C@@H](C)O)C(N)=O	none (no result: GLS inhibitor, Tb PGK inh)
CCn1c(SCC(=O)Nc2nc(-c3ccccc3)cs2)nnc1-c1ccccc1	none | RECQ1 conf inconclusive | RECQ1 ADP FP inactive
C[C@@H]1C(=O)O[C@H]2[C@H](O)[C@@]34[C@H]5CC(C(C)(C)C)[C@]36[C@H](OC(=O)[C@H]6O)O[C@]4(C(=O)O5)[C@@]12O (some centres not stated)	APEX1 inh inconclusive (no result: GLS inhibitor, Tb PGK inh)
COC(=O)c1cc(O)cc(OC)c1Oc1cc(C)cc(O)c1C(=O)O	APEX1 inh 0.631µM, BLM inh 8.91µM, GLS inhibitor 11.2µM, RECQ1 inh-1 22.4µM, Tb PGK inh inconclusive (no result: TDP1 inh) | RECQ1 inh-2 5.01µM
O=C(CCn1nnc2ccccc2c1=O)NCC1CCC(C(=O)O)CC1 (configuration not stated)	APEX1 inh inconclusive | RECQ1 conf inactive | RECQ1 ADP FP inactive
O[C@@H]1COC2[C@@H](O)CO[C@@H]21 (some centres not stated)	none (no result: GLS inhibitor, Tb PGK inh)
